Assay results from the supplement of paper PMC11577813, “Eurasian spruce bark beetle detects lanierone using a highly expressed specialist odorant receptor, present in several functional sensillum types” (BMC Biology, 2024).
± gives the standard deviation of the averaged measurements.

Assays:
[1] = test system: (+)-isopinocamphone A-neuron OSN class; assay: net action potential response of A-neuron (blank-subtracted) (spikes/s (Hz)); higher = stronger excitation; conditions: 10 µg on filter paper; neuron: A neuron (large spike amplitude)
Summary of the method: (§1)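 Single sensillum recordings with tungsten electrodes were taken from one fixed antenna of live lab-reared adult Ips typographus, with each compound (10 μg in paraffin oil on filter paper in a pipette) given as a 0.5 s pulse at 0.3 L/min into a humidified, charcoal-filtered 1.8 L/min airstream. AutoSpike counts of A-neuron or B-neuron spikes in 0.5 s windows had the pre-stimulus count subtracted. Responses were then converted to spikes/s, blank-subtracted and averaged over 1–4 sensilla.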

[2] = test system: (+)-trans-4-thujanol A-neuron OSN class; assay: as above; conditions: 10 µg on filter paper; neuron: A neuron (large spike amplitude)
Summary of the method: as §1

[3] = test system: (5S,7S)-trans-conophthorin A-neuron OSN class; assay: as above; conditions: 10 µg on filter paper; neuron: A neuron (large spike amplitude)
Summary of the method: as §1

[4] = test system: myrcene A-neuron OSN class; assay: as above; conditions: 10 µg on filter paper; neuron: A neuron (large spike amplitude)
Summary of the method: as §1

[5] = test system: p-cymene A-neuron OSN class; assay: as above; conditions: 10 µg on filter paper; neuron: A neuron (large spike amplitude)
Summary of the method: as §1

[6] = test system: lanierone-responsive B-neuron OSN class (ItypOR36); assay: net action potential response of lanierone B-neuron (blank-subtracted) (spikes/s (Hz)); higher = stronger excitation; conditions: 10 µg on filter paper, neuron: B neuron (small spike amplitude)
Summary of the method: as §1

[7] = test system: ipsdienol A-neuron OSN class; assay: net action potential response of A-neuron (blank-subtracted) (spikes/s (Hz)); higher = stronger excitation; conditions: 10 µg on filter paper; neuron: A neuron (large spike amplitude)
Summary of the method: as §1

[8] = co-localized A-neuron class: (4S)-cis-verbenol
[9] = co-localized A-neuron class: (5S,7S)-trans-conophthorin
[10] = co-localized A-neuron class: (+)-isopinocamphone
[11] = co-localized A-neuron class: (+)-trans-4-thujanol
[12] = co-localized A-neuron class: ipsdienol
[13] = co-localized A-neuron class: myrcene
[14] = co-localized A-neuron class: p-cymene

SMILES	net action potential response [1]	net action potential response [2]	net action potential response [3]	net action potential response [4]	net action potential response [5]	net action potential response [6, 8]	net action potential response [6, 9]	net action potential response [6, 10]	net action potential response [6, 11]	net action potential response [6, 12]	net action potential response [6, 13]	net action potential response [6, 14]	net action potential response [7]
CC(C)=CCC/C(C)=C/C=O [Citral (E/Z mix)]	0.667 ± 5	0.5 ± 1.9	2 ± 7.2	2	-2 ± 2	-1.33 ± 4.6	-3.33 ± 4.2	1.33 ± 4.2	2 ± 8.2	-5.33 ± 7.6	0	-0.667 ± 4.2	
CCC/C=C/C=O [(E)-hex-2-enal]	-3.33 ± 2.3	1 ± 5.8	4.67 ± 4.2	2	3 ± 1.4	-2.67 ± 18	0 ± 2	-2.67 ± 3.1	-1.5 ± 3.4	0.667 ± 1.1	-6	-2 ± 8.5	
CC(=O)c1ccccc1 [Acetophenone]	2.67 ± 4.2	2 ± 2.8	2 ± 2	-2	4.67 ± 7.6	0 ± 5.3	-3.33 ± 4.2	-0.667 ± 2.3	1.5 ± 1	-4.67 ± 3.1	4	1.33 ± 10	
CCCCCC(O)CC (racemic) [(±)-3-Octanol]	10 ± 10	57.5 ± 45	13 ± 10	6	3.33 ± 2.3	1.33 ± 7.6	-1 ± 3.5	-3.33 ± 4.2	-4 ± 8.6	-4.67 ± 4.2	-6	-3.33 ± 5.8	-0.667 ± 5
CC(C)[C@@]12CC[C@@](C)(O)[C@@H]1C2 [(+)-trans-4-Thujanol]	11.3 ± 16	133 ± 37	-1 ± 1.1	-4	37.3 ± 13	-3.33 ± 4.2	0 ± 5.9	0.667 ± 1.1	-6.5 ± 5.5	-0.667 ± 2.3	2	-1.33 ± 3.1	
CC(=O)OCc1ccccc1 [Benzyl acetate]	4 ± 3.5	0 ± 2.8	1.33 ± 4.2	-4	0 ± 4	2.67 ± 6.4	2 ± 5.3	3.33 ± 6.1	-0.5 ± 1.9	-6.67 ± 3.1	0	0.667 ± 4.2	
C=CC(O)CCCCC (racemic) [(±)-1-Octen-3-ol]	-4.67 ± 1.1	33 ± 24	1.5 ± 2.5	2	1.33 ± 1.1								
CC1=CCC2CC1C2(C)C (stereo not drawn) [(-)-α-Pinene]	4 ± 3.5	-0.5 ± 1.9	2.67 ± 3.1	2	5.33 ± 6.4								
CC/C=C\CCO	10.7 ± 27	74.5 ± 42	-2 ± 4	6	0 ± 4								
COc1ccccc1 [Anisole]	2 ± 5.3	1 ± 4.2	1.33 ± 4.2	-2	10.7 ± 5.8								
CCc1ccc(O)c(OC)c1 [4-Ethylguaiacol]	-1.33 ± 2.3	1 ± 1.1	3.33 ± 4.2	4	0.667 ± 2.3								
C=C(C)[C@@H]1CC=C(C)CC1 [(-)-Limonene]	-0.667 ± 4.2	2 ± 1.6	0 ± 2	6	26.7 ± 13	-1.33 ± 5.8	-2.67 ± 3.1	-0.667 ± 2.3	2.5 ± 5.3	1.33 ± 4.6	-8	-1.33 ± 4.2	
CC/C=C/CCO	8.67 ± 14	27.5 ± 23	-2 ± 2	-4	0.667 ± 3.1								
CC(C)CCO [3-Methyl-1-butanol]	2 ± 2	11 ± 11	3.33 ± 3.1	-2	7.33 ± 6.1								
C=CC(=C)CC(O)C=C(C)C (racemic) [(±)-Ipsdienol]	-4.67 ± 1.1	-1.5 ± 1.9	-2.5 ± 1.9	40	-1.33 ± 4.2								
C=C(C)C1CC=C(C)C(=O)C1 (racemic) [(±)-Carvone]	-1.33 ± 1.1	1 ± 2.6	1 ± 3.5	0	30 ± 22								
CCC(C)CO (racemic) [(±)-2-Methyl-1-butanol]	0 ± 2	2.5 ± 6.8	5 ± 1.1	4	8 ± 4								

SMILES	net action potential response [1]	net action potential response [2]	net action potential response [3]	net action potential response [4]	net action potential response [5]	net action potential response [6, 8]	net action potential response [6, 9]	net action potential response [6, 10]	net action potential response [6, 11]	net action potential response [6, 12]	net action potential response [6, 13]	net action potential response [6, 14]	net action potential response [7]
C=C1CCC2CC1C2(C)C (stereo not drawn) [(-)-β-Pinene]	8 ± 7.2	1 ± 1.1	2 ± 6	18	0.667 ± 4.6	-0.667 ± 7.6	3.33 ± 3.1	-3.33 ± 4.6	-3 ± 4.2	0 ± 6	-8	0 ± 7.2	
CC1=CC(=O)[C@@H]2C[C@H]1C2(C)C [(-)-Verbenone]	0.667 ± 1.1	1 ± 4.8	-5 ± 4.8	-6	-0.667 ± 3.1								2 ± 2
C=CCc1ccc(OC)c(OC)c1 [Eugenol methyl ether]	-0.667 ± 5.8	0 ± 1.6	4 ± 2.3	0	4.67 ± 5	0 ± 8.7	-3 ± 5	4.67 ± 9	-2 ± 1.6	-1.33 ± 5	0	-3.33 ± 9.4	
CC1=CCC2C(C1)C2(C)C (single isomer, unassigned; (+)) [(+)-3-Carene]	2 ± 5.3	7.5 ± 6.8	6.67 ± 4.6	12	50.7 ± 18	1.33 ± 13	3.33 ± 2.3	-2.67 ± 5	-2.5 ± 2.5	-1.33 ± 4.2	-2	-3.33 ± 4.2	
CC1(C)C2CC=C(CO)C1C2 (racemic) [(±)-Myrtenol]	1.33 ± 5	1.5 ± 2.5	-1 ± 3.5	2	1.33 ± 3.1	-0.667 ± 3.1	2.5 ± 6	-1.33 ± 3.1	0 ± 2.3	-2 ± 14	-6	0 ± 2	
COc1ccc(C)cc1 [4-Methyl anisole]	7.33 ± 4.6	6.5 ± 3.4	2 ± 2	-4	44 ± 12	-1.33 ± 8.3	2 ± 3.5	2.67 ± 1.1	-2 ± 6.7	0.667 ± 10	-8	-2.67 ± 3.1	
CC1=CC(C)(C)C=C(O)C1=O [Lanierone]	46.7 ± 9.2	-1.5 ± 1.9	-1.5 ± 7	0	1.33 ± 1.1								
CCC/C=C/CO	-1.33 ± 4.2	0 ± 1.6	-0.667 ± 6.4	-2	1.33 ± 1.1								
CC(=O)OCCc1ccccc1 [2-Phenethyl acetate]	0.667 ± 3.1	2.5 ± 4.1	2 ± 2	8	-1.33 ± 4.6								
C[C@@H]1C(=O)C[C@H]2C[C@@H]1C2(C)C [(+)-Isopinocamphone]	172 ± 28	-2 ± 5.9	1.33 ± 1.1	-4	-3.33 ± 2.3	-0.667 ± 17	1.33 ± 5	-5.33 ± 3.1	1 ± 2.6	-2 ± 2	-2	-0.667 ± 3.1	
CC1=CCC(=C(C)C)CC1 [Terpinolene]	3.33 ± 5.8	0.5 ± 5.5	4 ± 6.9	2	20 ± 16	4.67 ± 6.4	2 ± 2	-4 ± 2	-3 ± 3.8	2 ± 5.3	-8	0.667 ± 2.3	
CCC/C=C\CO	18 ± 19	25.5 ± 12	-2 ± 6	2	0								
C=Cc1ccc(OC)cc1 [4-Vinyl anisole]	-0.667 ± 4.2	1.5 ± 3.4	-1.33 ± 3.1	-2	15.3 ± 14	1.33 ± 9	3.33 ± 4.6	1.33 ± 9.2	-2.5 ± 5.5	2.67 ± 6.4	0	0 ± 7.2	
CC1=C[C@@H](O)[C@H]2C[C@@H]1C2(C)C [(-)-trans-Verbenol]	0.667 ± 10	5.5 ± 5.7	13 ± 20	6	2 ± 2								
C[C@H]1C(=O)C[C@H]2C[C@@H]1C2(C)C [(-)-Pinocamphone]	119 ± 57	-0.5 ± 1.9	2 ± 2	0	3.33 ± 3.1								
CCC1CCC2(CCCO2)O1 (racemic) [(±)-Chalcogran]	-3.33 ± 1.1	9 ± 10	175 ± 15	2	0.667 ± 3.1								
